Measured values: PubChem BioAssay AID1159580 (chemical genetic matrix, 2015)
Several values for one entry are separate records, joined by “and”; a condition that tells them apart may be missing. Identical values can stand only once. Out of some 5,500 compounds screened, about 2,000 (36%) were called active. Not shown: some 18% with an inconclusive outcome. Rule as the data show it: active = normalized growth mostly below about 0.91 (no sharp cut-off); inconclusive = no clear call, values can overlap the other calls; inactive = mostly above about 0.92. The list shows a part of the results.

Experiment: chemical genetic growth profiling, strain panel (AID 1159580);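 also: tested at 20 µM; growth read once vehicle control cultures reached saturation at 30 °C; 1 = growth at the plate median or of vehicle wells; lower values mean less growth of the strain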
Details: S. cerevisiae deletion strains, growth OD

Measured: normalized growth

CC(=O)CCCCn1c(=O)c2c(ncn2C)n(C)c1=O
inactive: locus YAL013W, strain DEP1, active compounds read low 1.02 | locus YAL021C, strain ccr4, active compounds read low 1.01 | locus YAL026C, strain drs2, active compounds read low 1.01 | locus YAL030W, strain snc1, active compounds read low 1.01 | locus YAL040C, strain CLN3, active compounds read low 1 | locus YBL061C, strain skt5, active compounds read low 1.01 | locus YBR009C, strain hhf1, active compounds read low 1.02 | locus YBR021W, strain FUR4, active compounds read low 0.991 | locus YBR023C, strain chs3, active compounds read low 1.01 | locus YBR171W, strain sec66, active compounds read low 1.04 | locus YBR229C, strain ROT2, active compounds read low 1.02 | locus YBR231C, strain swc5, active compounds read low 1.03 | locus YBR279W, strain paf1, active compounds read low 1 | locus YCL011C, strain gbp2, active compounds read low 1.01 | locus YCL016C, strain dcc1, active compounds read low 1.01 | locus YCL029C, strain bik1, active compounds read low 1.01 | locus YCL061C, strain MRC1 (second series), active compounds read low 1.01 | locus YCL061C, strain MRC1, active compounds read low 1.01 | locus YCL069W, strain vba3, active compounds read low 1 | locus YCR088W, strain abp1, active compounds read low 1.01 | locus YDL005C, strain med2, active compounds read low 1.01 | locus YDL035C, strain GPR1, active compounds read low 1.01 | locus YDL040C, strain nat1, active compounds read low 1.01 | locus YDL074C, strain BRE1, active compounds read low 1.04 | locus YDL101C, strain DUN1, active compounds read low 1.02 | locus YDL185W, strain tfp1, active compounds read low 0.999 | locus YDL192W, strain arf1, active compounds read low 1 | locus YDR001C, strain nth1, active compounds read low 1.01 | locus YDR069C, strain doa4, active compounds read low 1.03 | locus YDR101C, strain arx1, active compounds read low 1.01 | locus YDR137W, strain rgp1, active compounds read low 1.03 | locus YDR150W, strain NUM1, active compounds read low 1.02 and 0.998 | locus YDR159W, strain sac3, active compounds read low 1.03 | locus YDR162C, strain NBP2, active compounds read low 1.01 | locus YDR195W, strain ref2 1.02 | locus YDR297W, strain sur2, active compounds read low 1.01 | locus YDR318W, strain mcm21, active compounds read low 0.993 | locus YDR334W, strain swr1, active compounds read low 1.02 | locus YDR335W, strain msn5, active compounds read low 1.01 | locus YDR363W, strain ESC2, active compounds read low 1 | locus YDR388W, active compounds read low 0.999 | locus YDR392W, strain spt3, active compounds read low 1.02 | locus YDR502C, strain sam2, active compounds read low 1.01 | locus YEL003W, strain gim4, active compounds read low 1.01 | locus YEL037C, strain rad23, active compounds read low 1.01 | locus YEL061C, strain CIN8 (second series), active compounds read low 1.01 | locus YEL061C, strain CIN8, active compounds read low 1.01 | locus YER002W, strain NOP16, active compounds read low 1.03 | locus YER015W, strain faa2, active compounds read low 1.02 | locus YER016W, strain bim1, active compounds read low 1.01 | locus YER110C, active compounds read low 0.992 | locus YER111C, strain swi4, active compounds read low 1.03 | locus YER155C, strain BEM2 (second series), active compounds read low 1.02 | locus YER155C, strain BEM2, active compounds read low 1.01 | locus YER167W, strain BCK2, active compounds read low 1 | locus YFR010W, strain ubp6, active compounds read low 1.01 | locus YGL078C, strain dbp3, active compounds read low 1.01 | locus YGL086W, strain mad1, active compounds read low 1.01 | locus YGL167C, strain pmr1, active compounds read low 1.02 | locus YGL173C, strain kem1, active compounds read low 1.02 | locus YGL227W, strain vid30, active compounds read low 1.01 | locus YGL240W, strain doc1, active compounds read low 1.03 | locus YGL248W, strain PDE1, active compounds read low 1.03 | locus YGL253W, strain hxk2, active compounds read low 1.02 | locus YGR078C, strain PAC10, active compounds read low 1.02 | locus YGR135W, strain pre9, active compounds read low 0.967 | locus YGR229C, strain SMI1, active compounds read low 1.02 | locus YGR252W, strain gcn5, active compounds read low 0.983 | locus YHR013C, strain ard1, active compounds read low 1.04 | locus YHR027C, strain rpn1, active compounds read low 1.02 | locus YHR030C, strain SLT2, active compounds read low 1.02 and 0.994 | locus YHR079C, strain IRE1 (second series), active compounds read low 1.01 | locus YHR079C, strain IRE1, active compounds read low 0.99 | locus YHR094C, strain hxt1, active compounds read low 0.995 | locus YHR129C, strain ARP1, active compounds read low 1.02 | locus YHR142W, strain chs7, active compounds read low 1.01 | locus YHR200W, strain rpn10, active compounds read low 1 | locus YIL066C, strain RNR3, active compounds read low 1.03 | locus YIL073C, strain SPO22, active compounds read low 0.971 | locus YIL125W, strain kgd1, active compounds read low 0.999 | locus YIR030C, strain dcg1, active compounds read low 1.01 | locus YJL092W, strain hpr5, active compounds read low 1.01 | locus YJL095W, strain BCK1 (second series), active compounds read low 1 | locus YJL095W, strain BCK1, active compounds read low 1.03 and 0.986 | locus YJL115W, strain asf1, active compounds read low 1.01 | locus YJL129C, strain trk1, active compounds read low 1.03 | locus YJL134W, strain LCB3, active compounds read low 1 | locus YJL154C, strain vps35, active compounds read low 1.01 | locus YJL164C, strain tpk1, active compounds read low 1.02 | locus YJL166W, strain qcr8, active compounds read low 1.01 | locus YJL168C, strain set2, active compounds read low 0.99 | locus YJL187C, strain SWE1 (second series), active compounds read low 1.03 | locus YJL187C, strain SWE1, active compounds read low 1.01 | locus YJR043C, strain POL32, active compounds read low 1.04
